# Screen size: about 6,200 compounds; about 2,900 (47%) were called active. So high a share suggests a set chosen from earlier hits. The list shows a part of the results. Values without a mark were called inactive. No stated cut-off is given here; in the data, active means inhibition above about 50%; inactive means the rest.
# Assay: Mycobacterium tuberculosis growth inhibition, primary screen (AID 1259343)
# Conditions: inhibition: at 10 µM, active compounds read high; outcome: 10 uM
row,SMILES,inhibition
1,Cc1cc2nn(-c3ccc(C(C)C)cc3)nc2cc1N,14.7%
2,C(=NN1CCOCC1)c1cn(-c2ccccc2)nc1-c1cc2ccccc2o1,88.6% (active)
3,Cc1cc(NC(C)C(=O)N(C)Cc2ccccc2)ccc1Br (stereo not drawn),50.4% (active)
4,CCCC1C=CCN1C(=O)c1cc(COc2ccc(C(C)=O)cc2)on1 (stereo not drawn),75.2% (active)
5,O=C(CCn1[nH]c(=O)ccc1=O)Nc1nc(-c2ccc(Cl)s2)cs1,49.2%
6,O=C(O)c1ccccc1-c1c2cc(Br)c(=O)cc-2oc2[c]([Hg])c(O)c(Br)cc12,66.5% (active)
7,O=C(CCc1ccccc1)N1CCC(c2nc(-c3ccc(C(F)(F)F)cc3)no2)CC1,83.2% (active)
8,Oc1ccc(Nc2nc3nonc3nc2Nc2cccc(Br)c2)cc1,49.2%
9,CCOc1cccc(-c2cccc(-n3cnnc3)c2)c1,66% (active)
10,c1ccc(OCCSc2nnc3sc4ccccc4n23)cc1,40.3%
11,CCCCCCSc1s[nH]c(=O)c1C#N,inactive
12,Cc1ccc(-n2nc3c(c2NC(=O)/C=C\c2ccccc2)CSC3)cc1,84% (active)
13,O=C(Nc1nc(-c2nc3ccccc3s2)cs1)c1ccc([N+](=O)[O-])o1,-46.3%
14,COc1ccccc1CCNc1nncc(-c2ccccc2)n1,inactive
15,Clc1ccc(C=Nc2ccc3c(c2)OCO3)cc1,82.9% (active)
16,CC(C)(C)c1ccc(COc2ccccc2C(N)=O)cc1,30.2%
17,COc1ccc(CNc2ccc([N+](=O)[O-])cc2)cc1,4.07%
18,O=C1NC2(CCN(C(=O)Nc3ccc(C(F)(F)F)cc3)CC2)Nc2cc(Cl)ccc21,-1.82%
19,Cc1nc(NC(=O)C2CC2)sc1Cc1ccccc1Cl,32.1%
20,O=C(O)C1C2C=CC(O2)C1C(=O)NCc1ccccc1Cl (stereo not drawn),23.3%
21,CC(NCC1(c2ccccc2)CCCC1)c1nnc(-c2ccccc2)o1 (stereo not drawn),-0.11%
22,Cc1cc(CNC(=O)CS(=O)(=O)Cc2cccc(Cl)c2)ccc1F,15.5%
23,O=C(c1ccc(Oc2ccccc2)cc1)C1CCCN(C(=O)c2cnsn2)C1 (stereo not drawn),64.4% (active)

row,SMILES,inhibition
1,O=C(N1CCC(Cc2ccc(-c3ccccc3)cc2)CC1)C(F)(F)C(F)F,39.3%
2,c1ncc(-c2ccc(NCC3CCOCC3)cc2)o1,35.5%
3,CC(C)CC(N)c1csc(Nc2ccc(C(F)(F)F)cn2)n1 (stereo not drawn),91.8% (active)
4,CC(=NNC(=O)c1cc(-c2cccc3ccccc23)n[nH]1)c1ccccc1O,41.3%
5,C(=Cc1nc2c(ccc3ccccc32)s1)c1ccc2c(c1)OCCO2,36.3%
6,Cc1nc(-c2ccccn2)[nH]c(=O)c1CC(=O)N1CCc2ccccc2C1,67.7% (active)
7,CCN=c1scc(C)n1N=Cc1ccc(Br)cc1,10.9%
8,O=C(CSc1nnc(SCC(=O)NC2CCCC2)s1)NC1CCCC1,-2.28%
9,COc1cccc(Nc2nc(C(N)COCc3ccccc3)cs2)n1 (stereo not drawn),64.3% (active)
10,CCc1ccc(N2C(=O)C3N=NN(Cc4nc(-c5cccc(Cl)c5)oc4C)C3C2=O)cc1 (stereo not drawn),83.4% (active)
11,COCCn1c(SCCc2ccccc2)nc2cc(Cl)ccc2c1=O,15.5%
12,C/C(=C/C(=O)NCCc1ccccc1F)CCc1ccccc1,23.7%
13,N#Cc1c(SCc2ccccc2)n[nH]c1-c1cccs1,37.8%
14,FC(F)Oc1ccc(NC(=S)Nc2ccc3c(c2)OCCO3)cc1,85.3% (active)
15,CC(=O)c1ccc(OCCOc2ccc(C#N)cc2)cc1,101% (active)
16,S=c1nc[nH]c2nc[nH]c12,49.3%
17,Cc1ccc(OCCN(C)C(=O)CCc2nnc(CCc3c[nH]c4ccccc34)o2)cc1,44.4%
18,Cc1ncc(CN(C)C(=O)c2ccc(Cl)c(Cl)c2O)s1,45.2%
19,Cc1ccc(C)c(OCCN(C)Cc2nc3ccccc3n2C)c1,83.1% (active)
20,CCN(C(=O)c1cc(C)c(-c2ccc(F)cc2)s1)C1CCC1,24.1%
21,O=C(Cn1nnc([N+](=O)[O-])n1)c1cccs1,98.8% (active)
22,Nc1ccc2c(c1)C(=O)NCC2,61.7% (active)
23,COc1ccccc1NC(=O)N(Cc1ccsc1)C1CC1,16%

row,SMILES,inhibition
1,NC1=NC(c2ccc(-c3ccccc3)cc2)n2c(nc3ccccc32)N1 (stereo not drawn),26.9%
2,Clc1ccccc1C1CCN(Cc2nc(-c3cccs3)no2)C1 (stereo not drawn),96.1% (active)
3,CC(C)[C@H](CNC(=O)[C@@H](NC(=O)c1cccc(-c2ccccc2)n1)[C@@H](C)O)B(O)O,23.9%
4,O=[N+]([O-])c1ccc(CON=Cc2ccc(OC(F)F)cc2)cc1,55.5% (active)
5,FC(F)(F)c1ccc(-c2cnnc(N3CCC(c4ccncc4)CC3)n2)cc1,37.4%
6,CC(C)CC(=O)NC(=S)NCc1ccccc1,52.5% (active)
7,CCCc1nn(-c2cccc(Cl)c2)c([O-])c1C1=C([n+]2cccc(CC)c2)C(=O)N(CC(C)C)C1=O,41.4%
8,OC(c1ccc(Cl)c(F)c1)c1ncc(-c2cccc(F)c2)[nH]1 (stereo not drawn),36.1%
9,Cc1ccc(S(=O)(=O)NCC(C)n2nc(C)cc2C)cc1 (stereo not drawn),10.1%
10,CCc1ccc(C(C)NC(=O)CCl)cc1 (stereo not drawn),68.1% (active)
11,CC(=O)NCCC1CCCCN1C(=O)Nc1ccc(Oc2ccccc2)cc1 (stereo not drawn),83.9% (active)
12,O=C1NC(=S)SC1=Cc1cc(O)c(O)c(Cl)c1,88.3% (active)
13,Cn1cnnc1SCC(=O)Nc1ccc2oc3ccccc3c2c1,76.7% (active)
14,O=C1[C@H]2C(c3ccccc3)=NN(c3ccccc3)[C@H]2C(=O)N1c1ccccc1,73% (active)
15,Cc1ccc(NC2CCCN(C(=O)C3CCCCC3)C2)cc1C (stereo not drawn),49%
16,O=S(=O)(c1ccc(F)cc1)N1CCCC(OCc2cc(F)cc(F)c2)C1 (stereo not drawn),2.58%
17,CCCCCCCOc1ccc(C(C)=NOC)cc1,41.4%
18,Cc1ccc(CSc2nc(CC(=O)NCc3ccccc3)cs2)cc1,62.1% (active)
19,CCCCNC(=O)CSc1nnc(-c2ccc(OCC)cc2)o1,81.2% (active)
20,Cn1nc([N+](=O)[O-])nc1Oc1ccc(Br)cc1,68.9% (active)
21,Brc1ccc(-c2ccc(CN3CCNCC3)s2)cc1,73.8% (active)
22,CCCN(CC1CC1)c1oc(-c2ccc(F)cc2)nc1C#N,12.7%

# Source: PubChem BioAssay AID1259343 (VanderVen Lab, College of Veterinary Medicine, Cornell …, 2017)
